Measured values reported in PubChem BioAssay (NCI).
About 79,000 compounds went through this panel and 15% of them were active in at least one assay; those are over-represented in the sample as a whole. Activity calls are given as the source filed them. Cut-off read from the data, not from the text of the source: active = growth inhibition above about 70%; inactive = the rest.

Experiment: NCI Yeast Anticancer Drug Screen. Data for the CLN2oe strain (AID 163);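 note: 0% = growth of vehicle-only control cultures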
Conditions: S. cerevisiae CLN2oe strain, stronger effect = higher value
Procedure: Growth inhibition of yeast strains with defined genetic alterations is measured as a screen for potential anti-cancer activity. Selected strains with alterations in DNA damage repair or cell cycle control were exposed to compounds and growth inhibition was measured relative to vehicle treated controls. The strain used in this assay is CLN2oe

Measured: growth inhibition

COc1cc(/C=C2\CCC/C(=C\c3ccc(O)c(OC)c3)C2=O)ccc1O
inactive: at 1.2 µM -7% | at 3.7 µM -6% | at 11.0 µM -7% | at 33.0 µM -5% | at 100.0 µM -6%

CCOC(=O)c1cc([N+](=O)[O-])c(Sc2ncnc3nc[nH]c23)c([N+](=O)[O-])c1
active: at 100.0 µM 83%
inactive: at 1.2 µM -18% | at 3.7 µM -2% | at 11.0 µM 29% | at 33.0 µM 49%

CN(C)CCNC(=O)c1cccc2cc([N+](=O)[O-])ccc12
inactive: at 1.2 µM 15% | at 3.7 µM 20% | at 11.0 µM 43% | at 33.0 µM 56%
active: at 100.0 µM 84%

Cc1cc(-c2cc(C)c(O)c(C(C)(C)C)c2)cc(C(C)(C)C)c1O
active: at 100.0 µM 73%
inactive: at 1.2 µM -51% | at 3.7 µM -62% | at 11.0 µM -42% | at 33.0 µM 15%

O=C1c2ccccc2C(=O)N1CCCC(=O)n1cc(F)c(=O)[nH]c1=O
inactive: at 1.2 µM 2% | at 3.7 µM 19% | at 11.0 µM -19% | at 33.0 µM 10% | at 100.0 µM 38%

COc1cc(/C=N/Nc2nnc3c4ccccc4c4ncccc4c3n2)cc(OC)c1OC
inactive: at 1.2 µM -8% | at 3.7 µM -2% | at 11.0 µM -2% | at 33.0 µM -3% | at 100.0 µM 1%

CC(C)(C)c1ccc(NS(=O)(=O)c2ccc(N)cc2)cc1
inactive: at 1.2 µM 4% | at 3.7 µM 2% | at 11.0 µM 1% | at 33.0 µM 4% | at 100.0 µM 19%

O=[N+]([O-])c1ccc2c(c1)/C(=N/N=C1c3ccccc3Cc3ccccc31)c1cc([N+](=O)[O-])cc([N+](=O)[O-])c1-2
active: at 11.0 µM 99% | at 33.0 µM 99% | at 100.0 µM 95%
inactive: at 1.2 µM 28% | at 3.7 µM 50%
